We go through 12 molecules from ChEMBL document CHEMBL5308504, “Tm Shift (DSF) assay results for EUbOPEN Chemogenomics Library” (2023).

Each structure is given as a SMILES string.

Assay [1] has as its target Bromodomain-containing protein 4 (Homo sapiens) (UniProt O60885). The conditions noted are these: Compound concentration 20.0 uM, Protein concentration 2.0 uM, Result type QC Liability.
Assay [2] has as its target T1, Transcription intermediary factor 1-alpha (Homo sapiens) (UniProt O15164).
T1 sequence (whole entry): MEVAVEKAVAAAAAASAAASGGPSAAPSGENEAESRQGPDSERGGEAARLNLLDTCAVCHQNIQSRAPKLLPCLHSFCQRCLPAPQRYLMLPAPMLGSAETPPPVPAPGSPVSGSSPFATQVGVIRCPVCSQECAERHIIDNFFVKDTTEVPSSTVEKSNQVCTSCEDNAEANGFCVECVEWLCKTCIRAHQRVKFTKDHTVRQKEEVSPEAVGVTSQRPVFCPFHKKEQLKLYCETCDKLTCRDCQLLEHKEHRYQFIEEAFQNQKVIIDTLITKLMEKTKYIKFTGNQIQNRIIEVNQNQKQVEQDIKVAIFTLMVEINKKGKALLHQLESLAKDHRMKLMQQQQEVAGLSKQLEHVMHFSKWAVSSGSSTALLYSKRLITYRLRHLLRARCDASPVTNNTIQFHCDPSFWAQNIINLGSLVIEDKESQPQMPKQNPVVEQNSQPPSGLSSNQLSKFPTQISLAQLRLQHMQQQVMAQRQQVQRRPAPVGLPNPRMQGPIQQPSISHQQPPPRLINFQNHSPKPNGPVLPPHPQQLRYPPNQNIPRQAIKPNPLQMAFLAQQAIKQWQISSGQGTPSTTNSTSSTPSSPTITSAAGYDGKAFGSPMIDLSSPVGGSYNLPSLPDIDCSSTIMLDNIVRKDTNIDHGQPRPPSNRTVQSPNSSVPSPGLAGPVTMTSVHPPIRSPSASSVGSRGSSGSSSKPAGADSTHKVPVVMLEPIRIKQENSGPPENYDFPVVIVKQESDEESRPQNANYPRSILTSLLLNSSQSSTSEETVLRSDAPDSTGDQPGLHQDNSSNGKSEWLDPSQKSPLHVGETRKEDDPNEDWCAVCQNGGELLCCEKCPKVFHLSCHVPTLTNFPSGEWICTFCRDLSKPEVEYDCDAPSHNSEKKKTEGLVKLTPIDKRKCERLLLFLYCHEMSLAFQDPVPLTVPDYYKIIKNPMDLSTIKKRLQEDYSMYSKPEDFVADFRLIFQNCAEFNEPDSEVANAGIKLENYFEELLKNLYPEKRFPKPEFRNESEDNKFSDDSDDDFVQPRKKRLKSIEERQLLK
As to conditions: Compound concentration 20.0 uM, Protein concentration 2.0 uM, Result type QC Liability.

Consider `Cc1nc(Nc2cnn(C3CCNCC3)c2)nc2c1N(C)C(=O)c1cc3ccccc3cc1N2C`, for which the ΔTm in assay [1] is -2.15 °C; in assay [2], -2.83 °C.
Taken in the same sequence, the figures for `Oc1c(-c2cccnc2)cnn1-c1ccccn1` were -1.85 °C and 0.29 °C.
In the case of `CC1(C)C[C@@H]1C(=O)N/C(=C\CCCCSC[C@H](N)C(=O)O)C(=O)O`, the ΔTm was -2.05 °C in assay [1] and -0.56 °C in assay [2].
Consider `Cn1cc(-c2cnc3ccc4ccc(CS(=O)(=O)NCc5ccccn5)cc4c(=O)c3c2)cn1`, for which the figures for the ΔTm in assay [1] and in assay [2] were -1.72 °C and -0.28 °C, respectively.
Take `Cc1cc2c(-c3ccco3)cnc(N[C@H]3CCN(C)C[C@@H]3C(=O)NC3CCCCC3)c2[nH]c1=O`: the thermal shift (ΔTm) is 3.29 °C in assay [1] and -2.71 °C in assay [2].
Take `COc1cc(C(N)=O)ccc1Nc1ncc2c(n1)N(CCC(C)C)[C@H](C)C(=O)N2C`: the ΔTm in assay [1] was 6.98 °C; in assay [2], -0.48 °C.
In the case of `Cc1cn([C@@H](C)CC#N)c(=O)c2cc(Cn3nc(C(F)F)cc3Cl)nn12`, the values for the ΔTm in assay [1] and in assay [2] were -0.88 °C and -2.22 °C, respectively.
Taken in the same sequence, the figures for `CN(CC(=O)Nc1ccc(F)c(F)c1F)C(=O)c1ccc2c(c1)OCCO2` were -2.94 °C and -2.59 °C.
Taken in the same sequence, the figures for `N#Cc1ccc(C#CC[C@@H](C#N)NC(=O)[C@@H]2CCCCN2)cc1F` were -1.93 °C and 0.36 °C.
Taken in the same sequence, the figures for `OC(c1ccc(-c2ccc(CN3CCN(Cc4ccncc4)CC3)cc2)c(F)c1)(C(F)(F)F)C(F)(F)F` were -1.34 °C and -2.91 °C.
On to `CNc1ncc2cc(-c3ccc(-c4cccc(C)n4)cc3Cl)c(=O)n(C[C@H]3OC[C@H](N)CO3)c2n1`, for which the ΔTm in assay [1] is -1.96 °C; in assay [2], -2.28 °C.
Take `COc1ccc2c(O[C@@H]3C[C@H]4C(=O)N[C@]5(C(=O)NS(=O)(=O)C6(C)CC6)CC5/C=C\CCCCC[C@H](NC(=O)c5ccn(C)n5)C(=O)N4C3)cc(OC(C)C)nc2c1C` (some centres undefined): the ΔTm came out at 1.29 °C in assay [1] and 0.91 °C in assay [2].
